SMILES strings stand for the structures. For some of these results: Entries with a potency or affinity are not part of this list.

What all share (set-up): scale not given: direction of the effect not stated beside the values
The target in experiment [1] is Protein translocase subunit SecA (Escherichia coli (strain K12)) (UniProt P10408). The experiment is described as follows: Assay to Identify E. coli SecA ATPase Inhibitors. The class given is functional. The following applies: 30 µM.
Experiment [2] addresses T1, Ubiquitin-activating enzyme e1, putative (Leishmania donovani (strain BPK282A1)) (UniProt E9BSI1).
T1 sequence (whole entry): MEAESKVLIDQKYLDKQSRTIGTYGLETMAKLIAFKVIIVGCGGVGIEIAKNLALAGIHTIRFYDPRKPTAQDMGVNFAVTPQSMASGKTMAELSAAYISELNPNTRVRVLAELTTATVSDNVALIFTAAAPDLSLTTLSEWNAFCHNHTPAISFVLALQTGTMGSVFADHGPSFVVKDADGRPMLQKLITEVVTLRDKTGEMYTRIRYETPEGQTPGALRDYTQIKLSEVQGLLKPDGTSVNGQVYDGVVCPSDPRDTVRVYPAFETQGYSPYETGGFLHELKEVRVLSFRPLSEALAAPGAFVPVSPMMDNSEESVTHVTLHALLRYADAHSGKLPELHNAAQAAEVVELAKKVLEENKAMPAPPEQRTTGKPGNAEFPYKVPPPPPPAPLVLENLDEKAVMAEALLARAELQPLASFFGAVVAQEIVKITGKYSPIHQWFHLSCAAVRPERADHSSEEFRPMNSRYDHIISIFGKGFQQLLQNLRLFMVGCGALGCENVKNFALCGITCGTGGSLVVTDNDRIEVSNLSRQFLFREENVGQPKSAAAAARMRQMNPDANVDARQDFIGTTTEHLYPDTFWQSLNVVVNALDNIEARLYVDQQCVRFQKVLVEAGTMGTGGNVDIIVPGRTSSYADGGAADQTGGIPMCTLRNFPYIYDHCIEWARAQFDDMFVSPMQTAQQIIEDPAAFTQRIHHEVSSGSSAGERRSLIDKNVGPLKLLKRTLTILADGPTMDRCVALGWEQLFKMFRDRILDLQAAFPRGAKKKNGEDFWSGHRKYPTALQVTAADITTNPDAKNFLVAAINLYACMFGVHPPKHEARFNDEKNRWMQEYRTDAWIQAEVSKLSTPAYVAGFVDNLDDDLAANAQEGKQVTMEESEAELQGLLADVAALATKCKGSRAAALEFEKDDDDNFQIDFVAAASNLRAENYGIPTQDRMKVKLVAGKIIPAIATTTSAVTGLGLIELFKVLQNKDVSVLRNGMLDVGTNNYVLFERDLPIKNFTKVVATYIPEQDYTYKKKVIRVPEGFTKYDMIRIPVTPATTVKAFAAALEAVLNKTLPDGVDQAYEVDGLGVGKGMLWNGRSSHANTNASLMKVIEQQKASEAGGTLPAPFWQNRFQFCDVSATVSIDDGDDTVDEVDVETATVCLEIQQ
In words: Leishmania donovani Ubiquitin Activating Enzyme (LdE1). The class given is functional. The following applies: 30 µM.

Experiment [3] deals with AMP-activated protein kinase, AMPK (Homo sapiens) (UniProt P54646+O43741+P54619+Q9UGJ0+Q9Y478+Q13131+Q9UGI9). The experiment is described as follows: AMP-dependent Kinase enzyme assay. An in vitro enzyme assay that detects ADP turnover that is directly proportional to AMPK activity. This uses naive AMPK that is activated during the assay with MK-8722. Conditions: 30 µM. The class given is functional.

For experiment [4], the target named is Sialic acid-binding Ig-like lectin 9 (Homo sapiens) (UniProt Q9Y336). In words: Hs-Siglec9 ALPHAscreen SOP 20170721. The following applies: 10 µM. Background: Alpha assays give light when donor and acceptor beads are brought close together.
Chain of Sialic acid-binding Ig-like lectin 9 (Homo sapiens) (Q9Y336 whole entry): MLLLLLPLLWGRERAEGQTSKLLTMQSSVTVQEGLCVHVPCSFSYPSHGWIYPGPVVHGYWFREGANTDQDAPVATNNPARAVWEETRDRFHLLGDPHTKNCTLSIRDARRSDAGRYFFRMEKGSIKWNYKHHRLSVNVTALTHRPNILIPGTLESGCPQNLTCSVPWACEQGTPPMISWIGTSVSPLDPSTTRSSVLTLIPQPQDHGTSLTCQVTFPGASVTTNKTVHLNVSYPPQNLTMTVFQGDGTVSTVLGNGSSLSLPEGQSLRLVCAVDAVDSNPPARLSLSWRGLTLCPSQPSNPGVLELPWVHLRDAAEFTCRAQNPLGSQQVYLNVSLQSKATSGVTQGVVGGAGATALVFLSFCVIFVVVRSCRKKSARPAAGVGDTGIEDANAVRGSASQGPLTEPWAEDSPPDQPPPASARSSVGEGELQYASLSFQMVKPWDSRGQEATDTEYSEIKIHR
In another experiment the test system is Trypanosoma cruzi. The experiment is described as follows: Trypanosoma cruzi phosphomannomutase and mannose-1-phosphate guanylyltransferase assay. The class given is functional. The following applies: 10 µM.
Experiment [5] concerns the target T2, Arginase-2, mitochondrial (Homo sapiens) (UniProt P78540).
T2 sequence (whole entry): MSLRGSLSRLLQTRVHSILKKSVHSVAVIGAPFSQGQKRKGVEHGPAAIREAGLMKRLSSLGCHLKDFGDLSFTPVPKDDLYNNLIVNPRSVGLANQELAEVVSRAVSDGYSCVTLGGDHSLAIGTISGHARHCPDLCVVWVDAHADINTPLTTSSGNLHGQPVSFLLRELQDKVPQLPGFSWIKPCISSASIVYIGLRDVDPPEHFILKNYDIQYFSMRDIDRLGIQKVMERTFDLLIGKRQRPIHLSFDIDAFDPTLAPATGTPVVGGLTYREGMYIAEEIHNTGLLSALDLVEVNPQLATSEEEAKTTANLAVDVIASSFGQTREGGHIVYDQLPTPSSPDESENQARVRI
In words: in vitro enzyme assay to detect the production of urea directly proportional to the activity of Arginase II. Note: in the data most compounds retested in dose-response had high values. Format: functional. The following applies: 33.3 µM.

Experiment [6] deals with T3, Proteasome subunit beta (Trypanosoma cruzi) (UniProt O96673).
T3 sequence (whole entry): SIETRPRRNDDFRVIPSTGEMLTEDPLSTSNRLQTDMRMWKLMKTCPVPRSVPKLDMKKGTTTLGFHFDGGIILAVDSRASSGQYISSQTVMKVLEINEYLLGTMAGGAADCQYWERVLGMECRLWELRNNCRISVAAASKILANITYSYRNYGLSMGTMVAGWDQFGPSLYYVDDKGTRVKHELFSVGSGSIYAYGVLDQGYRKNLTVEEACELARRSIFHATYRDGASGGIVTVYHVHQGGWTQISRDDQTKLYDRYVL
The experiment is described as follows: Trypanosoma cruzi proteasome chymotrypsin-like activity (TcProtChymo) assay. Note: in the data most compounds retested in dose-response had high values. Format: functional. The following applies: 9.37 µM.

The next experiment is filed under the species Homo sapiens. The experiment is described as follows: To identify inhibition of the IFN signalling (Jak-Stat) pathway via expression of an eGFP reporter gene under the control of an IFN-stimulated response element (ISRE) containing MxA promoter. Format: functional. Conditions: 30 µM.
Experiment [7] has as its target T4, Tyrosyl-tRNA synthetase, putative (Trypanosoma cruzi (strain CL Brener)) (UniProt Q4DSP6).
T4 sequence (whole entry): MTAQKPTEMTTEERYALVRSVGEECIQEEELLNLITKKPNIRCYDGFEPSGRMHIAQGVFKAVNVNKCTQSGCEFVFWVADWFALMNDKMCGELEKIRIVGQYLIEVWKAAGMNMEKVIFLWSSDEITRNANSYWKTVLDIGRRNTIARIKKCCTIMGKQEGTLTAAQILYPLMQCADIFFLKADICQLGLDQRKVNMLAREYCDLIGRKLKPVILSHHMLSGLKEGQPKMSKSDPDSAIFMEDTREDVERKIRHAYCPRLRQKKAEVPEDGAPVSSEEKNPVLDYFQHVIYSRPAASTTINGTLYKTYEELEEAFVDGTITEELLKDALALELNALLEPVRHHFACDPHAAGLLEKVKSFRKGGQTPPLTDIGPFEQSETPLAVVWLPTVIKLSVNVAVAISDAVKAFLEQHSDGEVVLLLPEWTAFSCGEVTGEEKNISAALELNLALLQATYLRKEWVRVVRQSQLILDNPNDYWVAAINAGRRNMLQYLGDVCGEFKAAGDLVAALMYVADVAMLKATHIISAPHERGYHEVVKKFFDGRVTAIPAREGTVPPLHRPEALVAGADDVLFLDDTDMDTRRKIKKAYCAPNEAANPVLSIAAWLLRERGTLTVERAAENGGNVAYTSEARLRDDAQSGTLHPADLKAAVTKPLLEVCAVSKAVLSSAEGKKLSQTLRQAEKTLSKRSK
In words: Trypanosoma cruzi tyrosyl tRNA synthetase (TcYRS) _High Tyrosine SOP. Note: in the data most compounds retested in dose-response had high values. Conditions: 30 µM. The class given is functional.

Experiment [8] concerns the target T4, Tyrosyl-tRNA synthetase, putative (Trypanosoma cruzi (strain CL Brener)). The experiment is described as follows: Trypanosoma cruzi tyrosyl tRNA synthetase (TcYRS) SOP. The class given is functional. Conditions: 30 µM.
In experiment [9] the target is Chromo domain-containing protein 1 (Saccharomyces cerevisiae (strain ATCC 204508 / S288c) (Baker's yeast)) (UniProt P32657). The experiment is described as follows: ScCHD-1 Enzyme Inhibition Assay. Note: in the data most compounds retested in dose-response had high values. Format: functional. The following applies: 30 µM.
Chain of Chromo domain-containing protein 1 (Saccharomyces cerevisiae (strain ATCC 204508 / S288c) (Baker's yeast)) (P32657 whole entry, the tested form may be a part): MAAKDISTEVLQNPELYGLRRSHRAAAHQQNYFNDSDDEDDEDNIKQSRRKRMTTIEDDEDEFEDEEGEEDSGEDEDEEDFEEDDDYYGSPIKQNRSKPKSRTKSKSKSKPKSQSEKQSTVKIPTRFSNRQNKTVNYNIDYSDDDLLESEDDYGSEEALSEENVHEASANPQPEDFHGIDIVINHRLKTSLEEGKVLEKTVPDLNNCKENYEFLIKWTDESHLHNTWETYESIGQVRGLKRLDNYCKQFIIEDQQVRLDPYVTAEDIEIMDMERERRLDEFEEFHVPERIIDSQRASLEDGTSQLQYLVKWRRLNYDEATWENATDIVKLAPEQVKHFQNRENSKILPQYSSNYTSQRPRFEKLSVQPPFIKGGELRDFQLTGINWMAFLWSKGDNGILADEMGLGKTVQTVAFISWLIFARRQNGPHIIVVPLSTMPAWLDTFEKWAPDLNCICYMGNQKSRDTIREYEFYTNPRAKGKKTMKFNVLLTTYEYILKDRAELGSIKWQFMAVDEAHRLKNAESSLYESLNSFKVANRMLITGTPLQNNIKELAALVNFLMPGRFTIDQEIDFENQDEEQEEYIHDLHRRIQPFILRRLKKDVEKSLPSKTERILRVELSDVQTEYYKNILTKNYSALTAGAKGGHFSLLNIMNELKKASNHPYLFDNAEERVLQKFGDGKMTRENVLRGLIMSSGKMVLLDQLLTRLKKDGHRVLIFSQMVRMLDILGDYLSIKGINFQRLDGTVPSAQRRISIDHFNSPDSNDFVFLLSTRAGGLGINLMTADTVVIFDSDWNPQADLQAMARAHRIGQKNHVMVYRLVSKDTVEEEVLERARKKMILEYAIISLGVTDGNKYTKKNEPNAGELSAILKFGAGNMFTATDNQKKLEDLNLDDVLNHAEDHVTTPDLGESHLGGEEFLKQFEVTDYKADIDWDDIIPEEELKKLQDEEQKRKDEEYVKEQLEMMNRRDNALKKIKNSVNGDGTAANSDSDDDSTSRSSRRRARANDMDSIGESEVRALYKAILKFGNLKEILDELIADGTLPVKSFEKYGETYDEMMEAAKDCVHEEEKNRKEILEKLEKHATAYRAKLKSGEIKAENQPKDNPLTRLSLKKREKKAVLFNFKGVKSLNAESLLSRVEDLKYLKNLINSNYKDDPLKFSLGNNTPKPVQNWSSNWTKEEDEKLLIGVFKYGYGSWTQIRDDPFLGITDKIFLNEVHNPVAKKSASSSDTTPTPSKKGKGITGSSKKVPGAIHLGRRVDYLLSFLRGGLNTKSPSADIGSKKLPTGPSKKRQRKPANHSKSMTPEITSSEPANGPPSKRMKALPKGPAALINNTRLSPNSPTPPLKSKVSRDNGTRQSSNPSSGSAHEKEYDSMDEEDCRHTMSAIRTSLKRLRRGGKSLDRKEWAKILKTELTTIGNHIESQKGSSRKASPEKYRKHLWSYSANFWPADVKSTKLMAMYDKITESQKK

Chain of Protein translocase subunit SecA (Escherichia coli (strain K12)) (P10408 whole entry): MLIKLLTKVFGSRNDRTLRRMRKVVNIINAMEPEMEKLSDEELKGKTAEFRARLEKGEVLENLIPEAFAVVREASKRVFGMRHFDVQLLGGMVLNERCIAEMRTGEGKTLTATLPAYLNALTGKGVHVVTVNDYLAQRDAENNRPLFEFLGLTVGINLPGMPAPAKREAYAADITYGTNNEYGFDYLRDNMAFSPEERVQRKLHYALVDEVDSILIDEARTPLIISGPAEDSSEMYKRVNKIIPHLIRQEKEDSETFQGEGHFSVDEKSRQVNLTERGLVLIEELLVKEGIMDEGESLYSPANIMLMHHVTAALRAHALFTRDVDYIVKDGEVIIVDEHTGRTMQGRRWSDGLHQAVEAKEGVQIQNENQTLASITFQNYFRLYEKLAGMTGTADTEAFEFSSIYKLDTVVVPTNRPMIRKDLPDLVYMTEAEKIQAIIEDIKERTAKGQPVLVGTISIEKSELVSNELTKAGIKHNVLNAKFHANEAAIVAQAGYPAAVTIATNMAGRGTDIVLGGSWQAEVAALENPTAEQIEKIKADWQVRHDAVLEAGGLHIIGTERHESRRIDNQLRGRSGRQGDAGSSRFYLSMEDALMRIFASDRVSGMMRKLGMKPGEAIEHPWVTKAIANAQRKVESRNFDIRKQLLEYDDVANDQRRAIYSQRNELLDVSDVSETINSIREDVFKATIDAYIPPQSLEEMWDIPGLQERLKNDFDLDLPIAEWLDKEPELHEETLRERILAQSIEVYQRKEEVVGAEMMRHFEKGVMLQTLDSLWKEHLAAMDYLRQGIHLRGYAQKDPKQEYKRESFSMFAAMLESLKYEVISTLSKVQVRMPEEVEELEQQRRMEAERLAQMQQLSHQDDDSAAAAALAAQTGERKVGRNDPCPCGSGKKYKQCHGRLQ

Turning to `CCN1CCN(C2CCN(Cc3ncc(C(C)(C)C)o3)CC2)C1=O`, the Percent Effect in experiment [1] is -2.95%; in experiment [2], -7.79%; in experiment [3] it was 6.42%; in experiment [4], 7.85%; in the experiment on Trypanosoma cruzi it was 1.47%; in experiment [5] it was -1.47%. Moreover, the Percent Effect in experiment [6] is 7.2%; in the experiment listed under Homo sapiens it was -13.2%; in experiment [7], 6.67%; in experiment [8] it was 7.06%; in experiment [9], -19.1%.

For `Cc1nc(C)n(CC2CCCN(CCCOc3ccccc3)C2)n1` (stereo unspecified), the Percent Effect in experiment [1] is -3.18%; in experiment [2] it was 1.27%; in experiment [3], 8.34%; in experiment [4], 3.65%; in the experiment with Trypanosoma cruzi, -0.718%; in experiment [5], 1.07%. The Percent Effect in [6] is -1.37%; in the experiment filed under Homo sapiens, -1.23%; in experiment [7], 3.12%; in [8] it was 12.7%; in [9], -5.2%.

As for `CC(C)(O)CN1CCN(C(=O)c2cc3ccccc3c(=O)[nH]2)CC1`, the Percent Effect is 0.132% in experiment [1]; 2.63% in experiment [2]; 5.98% in experiment [3]; -1.12% in [4]; -3.6% in the experiment with Trypanosoma cruzi; -2.37% in experiment [5]. Further, the Percent Effect in experiment [6] is 7.57%; in the experiment filed under Homo sapiens, -8.77%; in experiment [7], 7.45%; in [8], 13%; in experiment [9], -5.58%.

`Cc1noc(CN(Cc2ccc3c(c2)OCO3)C2CCCC2)n1`: the Percent Effect in experiment [1] was -1.22%; in [2], 10.8%; in experiment [3], -9.58%; in experiment [4], 6.53%; in the experiment on Trypanosoma cruzi, -1.04%; in experiment [5], -12%. Moreover, the Percent Effect in experiment [6] is 6.67%; in the experiment filed under Homo sapiens, 29.7%; in [7], 3.45%; in [8] it was 3.7%; in experiment [9], -9.8%.

Turning to `Cc1nc(C)n(CC2CN(CC(=O)Nc3nccs3)CCO2)n1` (stereo unspecified), the Percent Effect in experiment [1] was -0.715%; in experiment [2], 1.39%; in experiment [3], -0.871%; in experiment [4], 15.8%; in the experiment with Trypanosoma cruzi, 3.98%; in experiment [5], 10.6%. Moreover, the Percent Effect in [6] was 7.19%; in the experiment listed under Homo sapiens, 20.3%; in experiment [7] it was 5.26%; in experiment [8], 10.3%; in experiment [9] it was -1.52%.

As to `Cc1cc(C(=O)N2Cc3ccccc3OC3(CCOCC3)C2)nc(N)n1`, the Percent Effect in [1] was -5.65%; in experiment [2], 17.6%; in experiment [3], 1.22%; in experiment [4] it was -2.77%; with Trypanosoma cruzi, 0%; in experiment [5] it was -4.87%. Further, the Percent Effect was 22.9% in [6]; 0.0795% in the experiment filed under Homo sapiens; 2.15% in experiment [7]; 14.3% in experiment [8]; -24% in experiment [9].

For `CC(C(=O)Nc1ccc(N2CCCC2)nc1)n1ccnc1` (stereo unspecified), the Percent Effect is -1.03% in experiment [1]; 5.41% in experiment [2]; -13.4% in experiment [3]; 11.1% in [4]; 0.0943% in the experiment with Trypanosoma cruzi; -8.82% in experiment [5]. Besides, the Percent Effect in experiment [6] is 8.65%; in the experiment listed under Homo sapiens it was 28.6%; in experiment [7], 5.42%; in experiment [8], 16.1%; in [9] it was -8.67%.

In the case of `Cc1nn(C)c(N(C)C)c1CNCc1cccnc1-n1cncn1`, the Percent Effect is -3.71% in experiment [1]; 8.86% in experiment [2]; 1.44% in experiment [3]; 1.22% in experiment [4]; -4.21% with Trypanosoma cruzi; 3.23% in [5]. In addition, the Percent Effect was 12.9% in [6]; -1.83% in the experiment listed under Homo sapiens; 7.29% in [7]; 12.7% in experiment [8]; -7.57% in experiment [9].

For the compound `Cn1nnc2c1CCN(CC1CC1)C2COCc1ccccc1` (stereo unspecified), the Percent Effect is -1.15% in [1]; 16% in experiment [2]; -5.25% in experiment [3]; -5.75% in experiment [4]; 2.36% in the experiment with Trypanosoma cruzi; 5.36% in experiment [5]. Further, the Percent Effect in [6] was 3.44%; in the experiment filed under Homo sapiens it was -2.55%; in [7], 9.57%; in experiment [8] it was 14.1%; in [9], -4.41%.

As for `CN1CCN(Cc2cnc3n2CCN(Cc2cccs2)C3)CC1`, the Percent Effect was -1.16% in experiment [1]; 21.6% in experiment [2]; -2.7% in experiment [3]; -1.5% in [4]; 3.62% in the experiment with Trypanosoma cruzi; 2.87% in [5]. In addition, the Percent Effect in [6] was 19.7%; in the experiment listed under Homo sapiens it was -1.05%; in experiment [7] it was 4.32%; in experiment [8], 20.5%; in experiment [9], -0.68%.

`CCCNC(=O)c1sc(Nc2ccc(Cl)cn2)nc1C`: the Percent Effect is -0.647% in [1]; 17.3% in [2]; -1.88% in experiment [3]; -4.2% in experiment [4]; 4.13% with Trypanosoma cruzi; -0.88% in [5]. Besides, the Percent Effect in experiment [6] is 13.5%; in the experiment listed under Homo sapiens it was -1.08%; in [7] it was 7.41%; in experiment [8], 7.69%; in [9] it was -6.09%.

The values above are taken from ChEMBL document CHEMBL3988442, “University of Dundee, Small-Polar-MMV Screening Library” (2021).
